Laboratory results published in PubChem BioAssay (Tox21).
Results filed as inconclusive are left out. The source made the active and inactive calls. Unless noted, calls follow the shape of the dose curve; as a rule, active = well fitted curve in the direction sought with a large enough effect in the repeat runs; inconclusive = weak or mixed curves; inactive = no such curve, though single readings can be large; an effect the other way counts as inactive or inconclusive.

How the values were obtained:
[1] = qHTS assay for small molecule agonists of the p53 signaling pathway (AID 651631; calls by dose curve; also: nearly all actives have a fitted effect of over 15% in size)
In short: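 Fluorescence intensity from cleaved LiveBLAzer B/G substrate (2 h, room temperature) served as the signal. Beforehand, HCT-116 reporter cells bearing p53 response elements were treated 16 h at 37 °C with DMSO-dissolved compounds.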

[2] = qHTS assay for small molecules that induce genotoxicity in human embryonic kidney cells expressing luciferase-tagged ATAD5 (AID 651632); also: nearly all actives have a fitted effect of over 15% in size
In short: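 Quantitative HTS in HEK293T expressing luciferase-tagged ATAD5, whose levels rise upon DNA damage. Exposure ran 16 hr at 37C and 5% CO2, with luminescence read 30 min after Amplite addition at room temperature.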

[3] = qHTS assay for small molecule agonists of the p53 signaling pathway - cell viability (AID 651633; calls by dose curve;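 also: p53RE-bla HCT reporter cells with a stable beta-lactamase p53 reporter; series mostly up to about 83 µM; nearly all actives have a fitted effect of over 30% in size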)
In short: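 p53RE-bla cells were treated with compound for 16 hours at 37 C. Cytotoxicity was then measured as CellTiter-Glo luminescence after 30 min at room temperature.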

[4] = qHTS assay for small molecules that induce genotoxicity in human embryonic kidney cells expressing luciferase-tagged ATAD5 - cell viability (AID 651634; calls by dose curve; also: nearly all actives have a fitted effect of over 25% in size)
In short: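 After 15.5 hr incubation with compound at 37C, 5% CO2, HEK293T ATAD5-luciferase cells received CellTiter-Fluor reagent; fluorescence intensity was quantified following 30 min at 37C.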

[5] = qHTS assay for small molecule disruptors of the mitochondrial membrane potential - cell viability (AID 720634; calls by dose curve;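 also: human HepG2 liver cancer cells; series mostly up to about 83 µM; nearly all actives have a fitted effect of over 20% in size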)
In short: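 ATP-based luminescent viability readout (CellTiter-Glo, 30 min, room temperature) in HepG2 cells multiplexed with the m-MPI membrane potential dye; compound exposure lasted 1 hr at 37 C.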

[6] = qHTS assay to test for compound auto fluorescence at 590 nm (red) in HepG2 cells (AID 720674)
In short: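 Fluorescence at 590 nm emission following 540 nm excitation was recorded from HepG2 wells one hour after compound transfer, with DMSO-only wells as vehicle and Rose Bengal sodium equivalency as the scale.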

[7] = qHTS assay to test for compound auto fluorescence at 460 nm (blue) in HEK293 cells (AID 720678)
In short: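 HEK293, 2,000 cells/well, 10% dialyzed FBS; attach 4-5 hr 37C; pin compound or DMSO; o/n 37C/5% CO2; fluorescence 405/460 nm; triamterene-equivalent units.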

[8] = qHTS assay to test for compound auto fluorescence at 590 nm (red) in HEK293 cells (AID 720679)
In short: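 Intensity at 540nm excitation and 590nm emission is reported as Rose Bengal sodium-equivalent autofluorescence. Measurements followed overnight exposure (37C, 5% CO2) of HEK293 cells, 2,000 per well, to 23 nL compound.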

[9] = qHTS assay to test for compound auto fluorescence at 535 nm (green) in HEK293 cells (AID 720680)
[10] = qHTS assay to test for compound auto fluorescence at 460 nm (blue) in HEK293 cell free culture (AID 720681)
In short: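 Compounds were added to cell-free DMEM with 10% FBS and fluorescence read directly. The blue channel used 405 nm excitation and 460 nm emission, with triamterene as the reference fluorophore.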

[11] = qHTS assay to test for compound auto fluorescence at 535 nm (green) in HEK293 cell free culture (AID 720682)
In short: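 Intrinsic compound fluorescence is measured in culture medium containing 10% FBS, with excitation at 485 nm and detection at 535 nm, referenced to fluorescein.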

[12] = qHTS assay to test for compound auto fluorescence at 590 nm (red) in HEK293 cell free culture (AID 720683)
In short: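 Cell-free wells of DMEM with 10% FBS received compound, and intrinsic fluorescence was read at excitation/emission 540/590 nm. Values expressed as equivalence to Rose Bengal sodium.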

[13] = qHTS assay to test for compound auto fluorescence at 590 nm (red) in HepG2 cell free culture (AID 720684)
In short: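 Rose Bengal sodium served as the reference for red signal. Test compounds were dispensed into serum-containing MEM (10% FBS) without cells, and plates were read at 540/590 nm.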

[14] = qHTS assay to test for compound auto fluorescence at 460 nm (blue) in HepG2 cell free culture (AID 720685)
In short: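 Cell-free plates of MEM plus 10% FBS received 23 nL compound or DMSO vehicle; blue-channel (405/460 nm) intensity scored against triamterene as reference fluorophore.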

[15] = qHTS assay to test for compound auto fluorescence at 535 nm (green) in HepG2 cell free culture (AID 720686)
[16] = qHTS assay to test for compound auto fluorescence at 460 nm (blue) in HepG2 cells (AID 720687)
In short: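 HepG2 cells in MEM with 10% FBS, attached overnight at 37 C, were exposed to compound or DMSO for 1 hr at 37 C, 5% CO2. Blue fluorescence was read at 405/460 nm, with triamterene as reference fluorophore.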

[17] = biological target: Glucocorticoid receptor (Homo sapiens) (UniProt P04150); experiment: qHTS assay to identify small molecule agonists of the glucocorticoid receptor (GR) signaling pathway (AID 720691; active = well fitted activation curve with a large enough effect in the signal ratio in the repeat runs, not every such curve was filed as active; the % refers to the signal ratio)
In short: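 Cells: GR-bla HeLa, endogenous GR with stably integrated GRE-beta-lactamase reporter. Treatment 18 h, 37 C, compounds delivered in DMSO. Detection via LiveBLAzer B/G FRET substrate, 2 h RT, fluorescence intensity.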

[18] = biological target: Glucocorticoid receptor (Homo sapiens) (UniProt P04150); experiment: qHTS assay to identify small molecule antagonists of the glucocorticoid receptor (GR) signaling pathway (AID 720692; active = well fitted inhibition curve with a large enough effect in the signal ratio in the repeat runs, not every such curve was filed as active; the % refers to the signal ratio)
In short: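 Quantitative HTS in antagonist format: HeLa cells expressing endogenous GR and a stably integrated GRE-bla reporter, stimulated with 5 nM dexamethasone (final) alongside test compounds for 18 h.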

[19] = qHTS assay to test for compound auto fluorescence at 535 nm (green) in HepG2 cells (AID 720675)
[20] = qHTS assay for small molecule disruptors of the mitochondrial membrane potential (AID 720635)
In short: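 HepG2 cells exposed to compound 1 hr at 37C, then Mito-MPS dye 30 min. Ratio read of aggregate (540/590 nm) versus monomer (490/535 nm) fluorescence.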

Measured: Potency

Chain of Glucocorticoid receptor (Homo sapiens) (P04150 whole entry, looked up): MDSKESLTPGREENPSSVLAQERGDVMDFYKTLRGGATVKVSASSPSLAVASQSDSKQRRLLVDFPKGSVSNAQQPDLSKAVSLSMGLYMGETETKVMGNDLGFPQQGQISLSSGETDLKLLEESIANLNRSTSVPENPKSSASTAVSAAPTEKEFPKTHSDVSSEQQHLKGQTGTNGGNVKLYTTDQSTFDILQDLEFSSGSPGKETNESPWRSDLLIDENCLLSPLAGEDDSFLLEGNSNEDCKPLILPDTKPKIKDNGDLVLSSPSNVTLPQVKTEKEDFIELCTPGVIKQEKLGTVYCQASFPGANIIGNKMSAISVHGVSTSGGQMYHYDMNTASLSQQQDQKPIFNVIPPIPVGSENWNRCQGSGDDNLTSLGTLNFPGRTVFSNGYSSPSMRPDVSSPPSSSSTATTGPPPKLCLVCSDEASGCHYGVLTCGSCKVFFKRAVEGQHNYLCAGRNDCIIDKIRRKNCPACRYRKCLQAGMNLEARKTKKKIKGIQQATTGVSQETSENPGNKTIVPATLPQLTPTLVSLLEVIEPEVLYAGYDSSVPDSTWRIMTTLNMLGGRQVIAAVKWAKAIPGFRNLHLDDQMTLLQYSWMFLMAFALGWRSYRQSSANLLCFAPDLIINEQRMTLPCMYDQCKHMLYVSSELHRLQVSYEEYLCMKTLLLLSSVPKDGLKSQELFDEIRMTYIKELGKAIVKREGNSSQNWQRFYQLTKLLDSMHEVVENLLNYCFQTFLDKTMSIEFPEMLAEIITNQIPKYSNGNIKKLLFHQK

CCN[C@@H](C)Cc1ccccc1
not listed: [19] | [20]
inactive: all other assays above

O=CCCl
not listed: [14] | [20]
inactive: all other assays above

N#CC(Br)(Br)C(N)=O
not listed: [5] | [9] | [17] | [18] | [20]
inactive: all other assays above

C=CC=O
not listed: [5] | [20]
inactive: all other assays above

N=C(N)[Se]
not listed: [5] | [14] | [18] | [20]
inactive: all other assays above

COc1cc(CC(C)N)cc(OC)c1OC (stereo unspecified)
not listed: [5] | [6] | [9] | [18]
inactive: all other assays above

Clc1ccc(C(Cl)(Cl)Cl)cn1
not listed: [6] | [20]
inactive: all other assays above

CN(CCO)CCO
not listed: [6] | [9] | [18] | [20]
inactive: all other assays above

CCc1cc(OC)c(C[C@H](C)N)cc1OC
not listed: [14] | [19] | [20]
inactive: all other assays above

CCC1(CC)C(=O)C=CNC1=O
not listed: [5] | [9]
inactive: all other assays above

CCCCCCCCBr
not listed: [5] | [6] | [20]
inactive: all other assays above

CCNP(=S)(OC)O/C(C)=C/C(=O)OC(C)C (stereo unspecified)
not listed: [5] | [6] | [14] | [20]
inactive: all other assays above

COc1cccc(C=O)c1
not listed: [14] | [19] | [20]
inactive: all other assays above

N#CN=C1SCCN1Cc1ccc(Cl)nc1
not listed: [5]
inactive: all other assays above

O=C1CC(=O)NC(=O)N1
not listed: [6] | [20]
inactive: all other assays above

CC(Cl)(Cl)Cl
not listed: [5] | [17] | [18] | [19] | [20]
inactive: all other assays above

CC(=O)CN(CC(C)=O)N=O
not listed: [14] | [18] | [20]
inactive: all other assays above

CCNc1nc(NCC)nc(SC)n1
not listed: [5] | [9] | [20]
inactive: all other assays above

CC1N=C(N)OC1c1ccccc1 (stereo unspecified)
not listed: [14] | [19] | [20]
inactive: all other assays above

COC(=O)[C@@H](N)CCCN/C(N)=N/[N+](=O)[O-]
not listed: [5] | [18] | [19] | [20]
inactive: all other assays above

ClCCCCl
not listed: [5] | [9] | [18] | [20]
inactive: all other assays above

CC1NCCOC1c1ccccc1 (stereo unspecified)
not listed: [4] | [9] | [17] | [18] | [19]
inactive: all other assays above

O=[N+]([O-])CCO
not listed: [4] | [5] | [20]
inactive: all other assays above

CON(C)C(=O)Nc1ccc(Br)cc1
not listed: [3] | [18] | [20]
inactive: all other assays above

CNC(=O)Oc1ccccc1C(C)C
not listed: [3] | [9] | [14] | [20]
inactive: all other assays above

BrCCc1ccccc1
not listed: [4] | [20]
inactive: all other assays above

CCCCOC(C)=O
not listed: [4] | [17] | [18] | [20]
inactive: all other assays above

CNC(=O)NC(O)C(Cl)(Cl)Cl (stereo unspecified)
not listed: [4] | [17] | [18] | [20]
inactive: all other assays above

N[C@@H]1C[C@H]1c1ccccc1
not listed: [4] | [5] | [6] | [9] | [17] | [18] | [20]
inactive: all other assays above

Cc1cc(OC(=O)N(C)C)nn1C(=O)N(C)C
not listed: [4] | [5] | [17] | [18] | [20]
inactive: all other assays above

c1cncc([C@@H]2CCCCN2)c1
not listed: [4] | [20]
inactive: all other assays above

C[N+]1(C)CCCCC1
not listed: [4] | [5] | [6] | [9] | [17] | [18]
inactive: all other assays above

CS(=O)(=O)Cl
not listed: [4] | [9] | [17] | [18] | [19]
inactive: all other assays above

CCN(CCO)CCn1c(Cc2ccccc2)nc2c1c(=O)n(C)c(=O)n2C
not listed: [4] | [5] | [6] | [20]
inactive: all other assays above
